# Assay outcomes from PubChem.
# NPC1 promoter act: qHTS Assay for NPC1 Promoter Activators | Huh7 NPC1 promoter luciferase reporter, 24 h | Potency, µM (titrated, usually from 9.22 µM), for the others: top-dose activation, actives largely listed as activators | actives 2.4% (n = 320,000) | AID 485313, 2010; further: % of control where 0% means no effect; nearly all actives have a fitted effect of over 60% in size
#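 Quantitative HTS used a cell-based reporter: Huh7 cells stably bearing the NPC1 promoter upstream of luciferase were treated with compounds for 24 h, and promoter activation was read as luminescence.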
# SMN2 splice up: qHTS Assay for Enhancers of SMN2 Splice Variant Expression; actives 2.8% (n = 210,000); HEK293 SMN2-luciferase splicing reporter, luminescence, 30-36 h; Potency, µM (series often up to 46.1 µM), for inactives: at the highest dose activity change, positive = activation, usual class: activators; AID 1458, 2008; further: % of control where 0% means no effect; nearly all actives have a fitted effect of over 55% in size
#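 HEK293 cells carry an SMN2 minigene-luciferase reporter in which exon 7 inclusion puts luciferase in frame. Cells were seeded at 2000 cells/well, attached for 10-12 hours, then exposed to compounds for 30-36 hours at 37C before ONE-Glo luminescence.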
# FLuc modulator: qHTS profiling assay for firefly luciferase inhibitor/activator using purifed enzyme and Km concentrations of substrates (counterscreen for miR-21 project); Luciferin 4-monooxygenase (Photinus pyralis), P08659; purified FLuc, Km substrates, luminescence inhibition; Potency, µM (titrated, usually from 57.5 µM), inactives show at the highest dose activity change, negative = inhibition, actives largely listed as inhibitors; actives 6.9% (n = 360,000);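 further: plate controls were vehicle for no effect and reference inhibitor for full effect; nearly all actives have a fitted effect of over 55% in size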
# Target sequence (P08659 whole entry, looked up): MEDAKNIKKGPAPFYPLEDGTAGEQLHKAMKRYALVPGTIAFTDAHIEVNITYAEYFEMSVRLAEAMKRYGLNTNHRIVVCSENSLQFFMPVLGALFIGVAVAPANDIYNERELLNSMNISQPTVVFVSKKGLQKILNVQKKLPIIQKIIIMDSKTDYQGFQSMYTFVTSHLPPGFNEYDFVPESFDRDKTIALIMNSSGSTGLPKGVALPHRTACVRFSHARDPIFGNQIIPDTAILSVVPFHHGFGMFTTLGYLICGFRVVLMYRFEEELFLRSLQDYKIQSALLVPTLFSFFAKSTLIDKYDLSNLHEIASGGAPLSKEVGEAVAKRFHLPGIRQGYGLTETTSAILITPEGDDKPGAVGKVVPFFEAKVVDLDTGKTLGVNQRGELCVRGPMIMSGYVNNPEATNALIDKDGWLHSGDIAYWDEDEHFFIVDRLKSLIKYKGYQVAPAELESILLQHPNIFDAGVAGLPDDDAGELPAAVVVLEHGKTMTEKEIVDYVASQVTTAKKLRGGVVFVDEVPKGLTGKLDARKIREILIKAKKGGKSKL
#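 Purified P. pyralis luciferase, 10 nM final, with Km-level 10 uM D-luciferin and 10 uM ATP in 50 mM Tris acetate pH 7.5, 10 mM Mg acetate, 0.01% Tween-20, 0.05% BSA; 6-point qHTS titration about 60 µM downward; luminescence read.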
# Rab9 promoter act: qHTS Assay for Rab9 Promoter Activators | Potency, µM (titrated, usually from 9.22 µM), for inactives: top-dose activation, negative = inhibition, actives largely listed as activators | actives 2.8% (n = 320,000) | Huh7 Rab9 promoter-luciferase reporter, luminescence, 24 h; further: % of control where 0% means no effect; nearly all actives have a fitted effect of over 60% in size
#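 Measured in stably transfected Huh7 cells bearing a Rab9 promoter–luciferase construct: 24 h compound treatment at 37 °C, followed by luminescence detection.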
# ELG1 genotoxic: qHTS screen for small molecules that induce genotoxicity in human embryonic kidney (HEK293T) cells expressing luciferase-tagged ELG1; AID 504466, 2011; actives 1.3% (n = 330,000); HEK293T ELG1-luciferase reporter, luminescence, 16 h; Potency, µM (doses to about 46 µM), for the others: at the highest dose activity change, positive = activation, hits mostly activators; further: % of control where 0% means no effect; nearly all actives have a fitted effect of over 60% in size
#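 Genotoxicity was scored as increased ELG1-luciferase reporter signal, measured by ONE-Glo luminescence (30 min, room temperature). Compound or vehicle exposure of the HEK293T reporter cells lasted 16 hr at 37°C.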
# * = called active by the depositor; ? = inconclusive; · = not tested or not shown; [ ] = another dose, or the depositor's remark. Rows were chosen to be rich in hits. Some 7.4% of all compounds tested hit in one or more screens of this group. The call rests on the fitted dose curve; in most records, active means well fitted curve in the direction sought with a large enough effect; inconclusive means small, poorly fitted or top-dose-only effect, or another doubt; inactive means no such curve, though single readings can be large; an effect the other way counts as inactive or inconclusive. Potency means the concentration at half of the fitted maximal effect.
SMILES,NPC1 promoter act,SMN2 splice up,FLuc modulator,Rab9 promoter act,ELG1 genotoxic
CCCCN(CC)CCCNC(=O)Nc1sc2nc3n(c(=O)c2c1C)CCC(C)CC3 (stereo unspecified),·,-5%,-2%,·,·
CCOc1ccccc1NC(=O)c1ccccc1-c1nc(-c2ccccc2OC)no1,2%,·,11µM*,6%,-18%
O=C(O)c1ccc(-c2nc(-c3ccccc3Cl)cs2)cc1,?,18µM*,17µM*,?,?
Cc1cc(NC(=O)CC2CCCC2)ccc1Br,-30%,·,19µM*,?,?
O=C(NCC1CCCO1)c1ccccc1-c1nc(-c2ccccc2F)no1 (stereo unspecified),3%,·,?,-3%,1%
Cc1nc2cc3ccccc3cc2c(=O)[nH]1,?,?,13µM*,?,?
Cc1ccc(S(=O)(=O)n2nc(-c3ccc(Cl)cc3)nc2NCc2ccco2)cc1,13%,?,6%,14%,?
Cc1cc(-c2nnc(-c3cc4ccccc4oc3=O)o2)c(C)n1-c1ccccc1,24%,-6%,6.7µM*,21%,?
CCCOc1cccc(-c2cc(C(=O)N/N=C/c3cccnc3)c3ccccc3n2)c1,2%,·,7.6µM*,-4%,-15%
CCOc1c(OC(C)=O)ccc(/C=C/c2ccc3cccc(OC(C)=O)c3n2)c1[N+](=O)[O-],?,24%,?,?,-3%
O=S(=O)(c1cccc2ccccc12)N1CCN(c2ccc(Cl)c(Cl)c2)CC1,·,-26%,2%,·,·
CC(C)NC(=O)N1CC2(CCN(C(=O)c3ccncc3)CC2)C1,·,-11%,·,·,·
CC[C@H](C)[C@@H](NC(=O)O[C@@H]1C(=O)c2ccc(OC)cc2O[C@H]1c1cccc(C(F)(F)F)c1)C(=O)OC,·,10%,·,·,·
COc1ccc(Nc2ncnc3c2cnn3C)c(OC)c1,·,·,-2%,·,·
O=C(CCc1ccccc1)c1ccc2c(c1)OCCCO2,3.2µM*,?,4.3µM*,0.63µM*,4.1µM*
CC(C)c1ccc(C(=O)N/N=C/c2cccc(Cl)c2Cl)cc1,?,5%,8.5µM*,?,0%
Cc1cc(N)n(-c2ccccc2)n1,2%,0%,0%,3%,1%
Cc1cc(=O)[nH]c(SCC(=O)Nc2ncc(S(=O)(=O)c3ccc([N+](=O)[O-])cc3)s2)n1,-1%,·,?,-3%,0%
Fc1cc(F)c2nc(N3CCCCC3)sc2c1,?,?,15µM*,27%,?
CCn1c(C)cc(C(=O)COC(=O)c2ccccc2[N+](=O)[O-])c1C,·,·,·,·,-6%
O=C(Nc1cccc(F)c1)N1CCCC2(CCN(C(=O)c3cnccn3)CC2)C1,·,-1%,·,·,·
CC(C)(C)NC(=O)CSc1nnc(-c2c[nH]c3ccccc23)o1,5%,·,?,21%,5%
Cc1ccc(-c2cnn(-c3ccccc3)c2N)cc1,0.45µM*,·,1.3µM*,1.1µM*,?
COC(=O)c1ccc(N=NNc2ccc(C(=O)OC)cc2)cc1,?,?,?,?,18µM*
CC(=O)c1ccc(NC(=O)CN2C(=O)CCc3ccccc32)cc1,·,·,6µM*,·,·
SMILES,NPC1 promoter act,SMN2 splice up,FLuc modulator,Rab9 promoter act,ELG1 genotoxic
COc1ccc(C(=O)C(OC(=O)c2ccccc2Cl)c2ccccc2)cc1 (stereo unspecified),?,65%,13µM*,4µM*,?
CC(C)SCc1nc2ccccc2[nH]1,3%,-4%,-13%,4%,3%
COc1cccc(/C=C2\Oc3cc(OCC(=O)N4CCCCC4)ccc3C2=O)c1OC,-5%,·,9.5µM*,-7%,2%
CNC(=O)c1ccc(OC2CSC2)cc1,·,2%,1%,·,·
C=CCNC(=O)c1c(Cl)cnn1-c1ccc(C)cc1,2µM*,·,17µM*,3.2µM*,?
O=C(CCNc1ccccc1)c1cccc([N+](=O)[O-])c1,1%,·,-1%,4%,5%
Cc1ccc(N=Cc2cc(C)n(C3CCCC3)c2C)cc1,6%,11%,11µM*,-6%,0%
COC(=O)C1=C(C(=O)OC)[C@@H]2N(Cc3ccccc3)c3ccccc3[C@@]23C[C@@H](C(=O)OC)N(S(=O)(=O)c2ccc([N+](=O)[O-])cc2)C3=N1,·,0%[9.22 µM],·,·,·
O=C(NCc1ccco1)c1cc(-c2ccccc2)nc2ccccc12,-2%,?,?,-2%,-5%
O=C(NC1CCCCCC1)c1ccc(Br)o1,0%,·,?,20%,8%
Cc1ccc2c(c1)c(=O)c(C(=O)c1ccncc1)cn2CC(=O)Nc1ccc(C(C)C)cc1,·,·,2%,·,·
Cc1ccc(NC(=O)Nc2ccc3c(c2)OCO3)c(Br)c1,?,·,?,?,18µM*
COc1ccc(O)c(/C=N/N=C2/C(=O)Nc3ccccc32)c1,-2%,-4%,4.8µM*,1%,5%
COc1ccc(CNC(=O)c2cc3cc(S(=O)(=O)N4CCCCC4)ccc3n2C)c(OC)c1,·,·,3%,·,·
COCCN=C1NN=C(c2ccc(NC(C)=O)cc2)CS1,4%,11%,-14%,12%,-6%
COc1cc(Cl)c(C)cc1NC(=O)CSc1nc2c(c(=O)[nH]1)CCCC2,·,·,2%,·,·
Cc1cc(Cl)ccc1N(CC(=O)NCCSCc1ccco1)S(C)(=O)=O,-8%,·,-2%,-8%,0%
Nc1ccn([C@H]2O[C@H](CO)[C@@H]3[O][Sn]([c]4ccccc4)([c]4ccccc4)[O][C@H]32)c(=O)n1,·,-40%[9.22 µM],·,·,·
NC(N)=NCCC[C@H](NC(=O)[C@@H](N)Cc1ccc(O)cc1)C(=O)O,·,3%,·,·,·
COc1ccc(/C(=N\Nc2ccccc2C(=O)O)c2ccccc2)cc1,17%,-31%,9.5µM*,26%,12%
Cc1ccccc1OCc1nnc(SCC(=O)Nc2ccc(N3CCOCC3)c(Cl)c2)n1C,4%,-1%,19µM*,-2%,-1%
CC1(C)CC(=O)c2sc(NC(=O)c3ccc4ncsc4c3)nc2C1,?,11µM*,1.9µM*,?,?
COc1ccc(-c2cc(C(=O)NCCN3CCOCC3)c3ccccc3n2)cc1,0%,-6%,17µM*,1%,-1%
COc1ccc(/C=C2/CCOC2=O)cc1,6%,-3%,-18%,-3%,2%
COc1ccccc1CN1CCNC(=O)C1=O,·,·,-1%,·,·
COc1ccc(-c2cc(C(=O)N/N=C/c3cccnc3)c3ccccc3n2)cc1,3%,·,1.1µM*,24%,3%
Cc1ccc(OCCC(=O)OCC(=O)Nc2cc(S(=O)(=O)N(C)C)ccc2C)cc1,-5%,0%,11µM*,-2%,2%
